Data as given in PubChem BioAssay (NCI).
This is part of a sample that, as a whole, favours compounds with a hit. Of some 83,000 tested, about 20% had one in any assay.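 For each line, cells grew in 96-well plates with the test compound present at a single concentration for 48 hours.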 Active and inactive are the calls of the source. Rule for the calls: active = growth percent below 10; inactive = the rest.

System: HL-60(TB) leukemia
Assay: NCI-60 one-dose screen, 48 h (100 = growth as untreated, 0 = no growth, -100 = all killed)
Conditions: 10 µM unless noted

| Compound | growth |
| --- | --- |
| Cc1ccc(NC(=O)N2CCCCC2)cc1[N+](=O)[O-] | 104% (inactive) |
| Cc1cc(C(C#N)c2ccc(Cl)cc2)c(Cl)cc1NC(=O)c1cc(I)cc(I)c1O (centres undefined) | 17.4% (inactive) |
| O=C(CCCN1CCOCC1)Nc1ccc(Cn2nnc3c2C(=O)c2nnn(Cc4ccc(NC(=O)CCCN5CCOCC5)cc4)c2C3=O)cc1 | -7.47% (active) |
| CCOC(=O)c1c(NC(=O)c2ccc(OC)cc2)sc2c(CN(C)C)c(O)ccc12 | 1.3% (active) |
| COc1ccc(CN2c3ccccc3Sc3ccccc32)c(C(F)(F)F)c1 | 23.7% (inactive) |
| CC1C=CC(OC(=O)C(C)(O)CCC(O)(C(=O)OC2CC(O)C(C(C)C)CC2(C)O)C(C)C)(C(C)C)CC1 (centres undefined) | -50.8% [4.63 µM] (active) |
| COc1ccc2c(ccc[n+]2C)c1 | 132% (inactive) |
| CCn1cc(C(=O)O)c(=O)c2cc(F)c(N3CCN(S(=O)(=O)c4c(C)cc(C)cc4C)CC3)cc21 | 73% (inactive) |
| CS(=O)(=O)Nc1cc(-c2ccc3ncnc(Nc4cccc(Cl)c4F)c3c2)cnc1Cl | 80.1% (inactive) |
| CCC(C)CC(C)C(=O)c1c(O)ccn(O)c1=O (centres undefined) | -0.418% (active) |
| O=C(O)c1ccnc(Br)c1 | 96.5% (inactive) |
| OCCNc1nc(NCCO)nc(Nc2ccc(C3=NN(c4cc(Cl)cc(Cl)c4)C(c4ccccc4)C3)cc2)n1 (centres undefined) | 61.7% (inactive) |
| NC(=S)N/N=C/c1ccc(OC(=O)COc2cc(Cl)c(Cl)cc2Cl)cn1 | 47.1% (inactive) |
| CC(=O)OCC(=O)C1(O)C(C)CC2C3C=C(C)C4=Cc5c(cnn5-c5ccccc5)CC4(C)C3C(O)CC21C (centres undefined) | 14.7% (inactive) |
